Experimental data: ChEMBL document CHEMBL3988442, “University of Dundee, Small-Polar-MMV Screening Library” (2021)
The whole screen tested about 48,000 compounds, of which about 13,000 (27%) showed an effect of 50% or more. This is one part of the list.

system: Wolbachia pipientis; assay: Anti-Wolbachia Cell-Based Screen; format: functional; design: scale not given: in the data most compounds retested in dose-response had high values; details: 5 µM

Going from O=C(N1CCN(c2ccccc2O)CC1)C1(O)Cc2ccccc2C1 to CN(Cc1ccc(F)cc1)CC1(O)CCN(C(=O)c2ccccc2)C1 (centres undefined), the “Percent Effect” value falls from -7.176% to -10.29%.

Compared with O=C(N[C@@H]1CN(c2ncccn2)C[C@@H]2CCCO[C@@H]21)c1ccnnc1.O=C(O)C(F)(F)F, O=C(O)C(F)(F)F.O=C(O)C(F)(F)F.O=C(c1ccccn1)N1Cc2nccn2CC(CN2CCOCC2)C1 (centres undefined) is higher in “Percent Effect” value: -7.292% for the first, -3.585% for the second.

Compared with CSc1ccccc1C(=O)Nc1ccc(OC2CCN(C)CC2)cc1, Cc1cccc(C(=O)Nc2ccc(OC3CCN(C)CC3)cc2)c1 is lower in “Percent Effect” value: 4.435% for the first, -4.145% for the second.

Compared with Cn1cc(CNc2cnn(CC3CCCO3)c2)c(-c2ccncc2)n1 (centres undefined), Cn1cc(CNCC2Cn3nnc(-c4ccccc4)c3CO2)cn1 (centres undefined) is lower in “Percent Effect” value: 4.968% for the first, -12.32% for the second.

Compared with O=C(c1ccc[nH]1)N1Cc2nccn2CC(Cn2ncccc2=O)C1 (centres undefined), O=C(c1ccccc1)N1Cc2nccn2CC(Cn2ncccc2=O)C1 (centres undefined) is lower in “Percent Effect” value: 107.9% for the first, 106.9% for the second.

First: CN(Cc1cccnc1)CC1CN(C(N)=O)Cc2nccn2C1 (centres undefined)
Second: NC(=O)N1Cc2nccn2CC(Cn2ncccc2=O)C1 (centres undefined)
The “Percent Effect” value of the first is lower: -13.65% for the first, 106.3% for the second.

Going from CS(=O)(=O)N1Cc2nccn2CC(Cn2ncccc2=O)C1 (centres undefined) to Cc1nccn1CC1CCCN(Cc2ccc(-c3cccnc3)cc2)C1 (centres undefined), the “Percent Effect” value rises from 1.411% to 30.54%.

Compared with CSc1ncc(C(=O)N2C[C@H]3CC[C@@H]2CN(c2ncccn2)C3)cn1, CN(C)CC1(O)CCCN(C(=O)c2cnc(-c3ccccn3)nc2)C1 (centres undefined) is higher in “Percent Effect” value: -34.6% for the first, 7.408% for the second.

Compared with CC(C)N(CC(N)=O)Cc1cccc(Br)c1, CCc1ccc(C(NCC(N)=O)C(C)(C)C)o1 (centres undefined) is lower in “Percent Effect” value: -7.902% for the first, -15.62% for the second.

Compared with CCN(Cc1nc(COC)no1)C(=O)CCNC(=O)c1ccccc1F, CCc1ncc(C(=O)NCCNC(=O)Cc2ccc(F)cc2)s1 is higher in “Percent Effect” value: -2.73% for the first, -2.58% for the second.

Going from CCN(Cc1cccc(C(=O)Nc2c(C)cnn2C)c1)[C@H]1COC[C@@H]1O to COc1ccc(CNCCc2cccc(C(N)=O)c2)cc1O, the “Percent Effect” value rises from 2.472% to 8.083%.

Compared with CC(C)c1nsc(NC2CCOC3(CCCC3)C2)n1 (centres undefined), CN1CCOC(C(=O)N2CCC3(CCCC3)CC2)C1 (centres undefined) is lower in “Percent Effect” value: -5.666% for the first, -33.61% for the second.

Compared with CCc1ncc(C(=O)NCCNc2ccncc2)s1, Cc1ncc(C(=O)NCCNc2ccncc2)s1 is higher in “Percent Effect” value: 82.39% for the first, 106.3% for the second.

Compared with CCCC(C)(C)NC(=O)c1cnc(C)s1, Cc1ncc(C(=O)NCCNc2ncnc3sccc23)s1 is lower in “Percent Effect” value: -0.6309% for the first, -47.31% for the second.

First: CCc1ncc(C(=O)NCCNc2ncnc3sccc23)s1
Second: CNS(=O)(=O)c1ccc(C(=O)NCCNc2ncccn2)cc1
The “Percent Effect” value of the first is lower: -14.73% for the first, 1.025% for the second.

Going from Cc1ccc(-c2nnc(CN3CCOCC(CO)C3)o2)n1C (centres undefined) to Cc1nnc(CN2CCC(Oc3ccc(F)cc3)CC2)o1, the “Percent Effect” value rises from -20.97% to -12.54%.

First: CCOC1CCCN(C(=O)c2[nH]nc(C(C)C)c2Br)C1 (centres undefined)
Second: COc1ccc(F)cc1C(=O)N1CCCC(n2nc(C)nc2C)C1 (centres undefined)
The “Percent Effect” value of the first is higher: -3.012% for the first, -10.5% for the second.

Going from Cc1cnn(CC2CCCCN2C(=O)Cc2csc(C)n2)c1 (centres undefined) to Cc1cnn(CC2CCCCN2C(=O)Cc2c(C)noc2C)c1 (centres undefined), the “Percent Effect” value rises from 1.923% to 117.3%.

Compared with Cc1cnn(CC2CCCN2C(=O)CCc2c(C)noc2C)c1 (centres undefined), Cc1cnn(CC2CCCN2C(=O)Cc2c(C)noc2C)c1 (centres undefined) is higher in “Percent Effect” value: 111.6% for the first, 123.7% for the second.

Compared with Cc1cnn(CC2CCCN2C(=O)CCc2c(C)nc(C)[nH]c2=O)c1 (centres undefined), Cc1cnn(CC2CCCN2C(=O)CCc2c(C)nn(C)c2C)c1 (centres undefined) is lower in “Percent Effect” value: 112.3% for the first, 103.1% for the second.

Compared with Cc1cnn(CC2CCCN2C(=O)CCc2nc3ccccc3[nH]2)c1 (centres undefined), Cc1nn(C)c(C)c1CCC(=O)N1CCCC1Cn1cccn1 (centres undefined) is higher in “Percent Effect” value: 1.047% for the first, 11.22% for the second.

Going from Cc1cc(CN(C)C2CCN(c3cccc(-c4cscn4)c3)CC2)on1 to c1cc(CN2CCCC2)cc(-n2ccnc2-c2ccncc2)c1, the “Percent Effect” value rises from -19.07% to -6.612%.

Compared with CC(C)OCCOCc1cccc(NC(=O)NCc2ccncc2)c1, O=C(CCc1ccccc1Br)NCC(=O)NCc1ccccc1 is lower in “Percent Effect” value: 3.047% for the first, 2.467% for the second.

First: Cn1nnc2cc(C(=O)NS(=O)(=O)c3ccc(F)cc3)ccc21
Second: Cn1nnc2cc(C(=O)NS(=O)(=O)Cc3ccc(F)cc3)ccc21
The “Percent Effect” value of the first is higher: -8.568% for the first, -12.26% for the second.

Compared with Cc1cc(C)n(CC2CCCN2C(=O)Cc2c(C)noc2C)n1 (centres undefined), Cc1cc(CNC(=O)C2CCCCN2C(=O)OC(C)(C)C)no1 (centres undefined) is higher in “Percent Effect” value: 2.87% for the first, 8.299% for the second.

Going from COc1ccc(CCC2CCCN(CC(=O)O)C2)cc1 (centres undefined) to COc1ccc(CCC2CCCN(C(=O)CCc3cc(O)no3)C2)cc1 (centres undefined), the “Percent Effect” value falls from 116.8% to 6.592%.

First: O=C(O)COc1ccc(CN2CCCC(Cc3cccnc3)C2)cc1 (centres undefined)
Second: O=C(O)COc1ccc(CN2CCCC(CCc3ccccc3)C2)cc1 (centres undefined)
The “Percent Effect” value of the first is higher: 125.7% for the first, 98.9% for the second.

Going from CN(C)C(=O)CCC1CCCN(Cc2ccc(-c3cccnc3)cc2)C1 (centres undefined) to COc1ccnc(CN2CCCC(CCc3ccccc3)C2)c1OC (centres undefined), the “Percent Effect” value falls from -4.388% to -14.6%.

Compared with COc1coc(CN2CCCC(CCc3ccc(F)cc3)C2)cc1=O (centres undefined), Cc1[nH]c(=O)[nH]c(=O)c1CN1CCCC(CCc2ccccc2)C1 (centres undefined) is lower in “Percent Effect” value: 20.93% for the first, -19.89% for the second.

Going from OCC(O)CSCc1ccc(Cl)cc1Cl (centres undefined) to CN(C)CC1(O)CCN(C(=O)c2ccc(-n3cnnc3)cc2Cl)C1 (centres undefined), the “Percent Effect” value falls from -1.817% to -7.306%.

First: Cc1nc(NC(=O)OC(C)(C)C)sc1C#N
Second: Cc1csc(N2CCN(C(=O)Cc3ccc(C)s3)CC2)n1
The “Percent Effect” value of the first is higher: 16.95% for the first, 9.508% for the second.

Compared with CCCc1n[nH]c(C2CN(C(=O)c3n[nH]c4ccccc34)CCO2)n1 (centres undefined), CCCc1n[nH]c(C2CN(C(=O)c3cccc4[nH]ncc34)CCO2)n1 (centres undefined) is higher in “Percent Effect” value: 103.5% for the first, 117.3% for the second.

Going from CC(C)c1n[nH]c(C2CN(C(=O)c3cccc4cn[nH]c34)CCO2)n1 (centres undefined) to CCCc1n[nH]c(C2CN(C(=O)c3cccc4cn[nH]c34)CCO2)n1 (centres undefined), the “Percent Effect” value rises from 2.376% to 108.2%.

First: CCCc1n[nH]c(C2CN(C(=O)c3cc(F)ccc3OC)CCO2)n1 (centres undefined)
Second: CCCc1n[nH]c(C2CN(C(=O)c3cccnc3N(C)C)CCO2)n1 (centres undefined)
The “Percent Effect” value of the first is lower: -4.099% for the first, 106.9% for the second.

Compared with O=C(O)C(F)(F)F.O=C(O)C(F)(F)F.c1snnc1CN1C[C@H]2CCC[C@@H](CN3CCOCC3)[C@H]2C1, O=C(Cc1ccccc1)C1CCCN(Cc2cncn2C2CCCC2)C1 (centres undefined) is lower in “Percent Effect” value: 4.838% for the first, -39.33% for the second.

First: COc1ccc(C(=O)NCCCC2(C3OCCO3)CCOCC2)cc1
Second: COc1ccc(CN(C)CC2(O)CCN(C(=O)c3cccn3C)C2)cc1 (centres undefined)
The “Percent Effect” value of the first is higher: 0.9631% for the first, -15.88% for the second.

Going from CCCc1n[nH]c(C2CN(C(=O)C3=COCCC3)CCO2)n1 (centres undefined) to CCCc1n[nH]c(C2CN(C(=O)c3ccco3)CCO2)n1 (centres undefined), the “Percent Effect” value rises from -2.018% to -0.9471%.

Going from CCCc1n[nH]c(C2CN(C(=O)c3ccc[nH]3)CCO2)n1 (centres undefined) to C[C@H]1C[C@H]2CN(C(=O)c3cccc4c3OCCO4)CC[C@H]2O1, the “Percent Effect” value falls from 125.3% to 2.231%.

Going from COc1ccc(F)cc1C(=O)N1CC(c2ccncc2)C1 to COc1ccc(F)cc1C(=O)N1C[C@H]2C[C@H](OC)C[C@H]2C1, the “Percent Effect” value rises from 9.533% to 117.3%.

Going from CO[C@H]1C[C@@H]2CN(C(=O)c3ccc(C)s3)C[C@@H]2C1 to CO[C@H]1C[C@@H]2CN(C(=O)Cc3ccc(C)s3)C[C@@H]2C1, the “Percent Effect” value falls from 128.5% to 123.2%.

Compared with C[C@@H]1C[C@H]2CN(C(=O)c3cccc4c3OCCO4)C[C@H]2O1, CO[C@H]1C[C@@H]2CN(C(=O)c3cccc4c3OCCO4)C[C@@H]2C1 is higher in “Percent Effect” value: -11.28% for the first, 78.24% for the second.

Going from Cc1ccc(CC(=O)NC(C)C(=O)N2CCS(=O)(=O)CC2)s1 (centres undefined) to Cc1ccc(OC2(C(=O)O)CCN(C(=O)c3ccsc3)CC2)cn1, the “Percent Effect” value falls from 0.993% to -3.963%.

First: COc1ccc2c(c1)CN(Cc1nc3c(cnn3C)c(=O)[nH]1)CC2
Second: Cn1ccnc1-c1nccn1-c1cccc(CN2CCCC2)c1
The “Percent Effect” value of the first is higher: -2.019% for the first, -8.491% for the second.

First: Cc1sc(-c2ccco2)nc1C(=O)N(CC1CCOC1)C1CC1 (centres undefined)
Second: Cc1ncncc1C(=O)N1CCC(O)(CN(C)Cc2ccc(F)cc2)C1 (centres undefined)
The “Percent Effect” value of the first is lower: 13.16% for the first, 90.38% for the second.

First: CN(C)CC1(O)CCCN(C(=O)c2ccccc2-n2cncn2)C1 (centres undefined)
Second: CN(C)CC1(O)CCN(C(=O)c2cnc(-c3ccccn3)nc2)C1 (centres undefined)
The “Percent Effect” value of the first is higher: -6.613% for the first, -10.46% for the second.

First: CN(C)CC1(O)CCN(C(=O)c2cnc(-c3cccnc3)nc2)C1 (centres undefined)
Second: CN(Cc1ccc(F)cc1)CC1(O)CCN(C(=O)c2ccncc2)C1 (centres undefined)
The “Percent Effect” value of the first is lower: -2.107% for the first, 120.1% for the second.

Compared with CN(Cc1ccc(F)cc1)CC1(O)CCN(C(=O)c2ccccn2)C1 (centres undefined), CN(Cc1ccc(F)cc1)CC1(O)CCN(C(=O)c2ccn(C)n2)C1 (centres undefined) is higher in “Percent Effect” value: 129.8% for the first, 136.3% for the second.

First: CN(Cc1ccc(F)cc1)CC1(O)CCN(C(=O)c2ccsc2)C1 (centres undefined)
Second: CN(Cc1ccc(F)cc1)CC1(O)CCN(C(=O)c2cccs2)C1 (centres undefined)
The “Percent Effect” value of the first is lower: 101.4% for the first, 131.3% for the second.

Compared with COCC(C)NC(=O)CN1CCC2(CC1)OCCO2 (centres undefined), CN(C)CCN1CC2(CCC1=O)CCN(C(=O)c1ccn(C)n1)CC2 is higher in “Percent Effect” value: -2.993% for the first, 6.742% for the second.

First: Cc1nccnc1N1CCC(Cc2ccccc2Cl)(C(=O)O)CC1
Second: CN1CCC(Oc2ccc(-n3ccnc3-c3nccn3C)cc2)CC1
The “Percent Effect” value of the first is lower: 4.229% for the first, 110.4% for the second.

Compared with CN1CCC(Oc2ccc(-n3ccnc3-c3ccncc3)cc2)CC1, Cc1ccc(-c2nccn2-c2ccc(OC3CCN(C)CC3)cc2)o1 is lower in “Percent Effect” value: 114.7% for the first, 109.9% for the second.

Going from Cc1ccc(C)c(C(=O)Nc2ccc(OC3CCN(C)CC3)cc2)c1 to Cc1ccc(C(=O)Nc2ccc(OC3CCN(C)CC3)cc2)c(C)c1, the “Percent Effect” value rises from -4.844% to 4.12%.
